Screening results: PubChem, National Center for Advancing Translational Sciences (NCATS)
D1 ag – activates the human D1 dopamine receptor | HEK293 T-REx D1 cells, calcium flux, agonist mode | activation, % at 2 µM | actives 1% (n = 360,000); in the data active = activation above about 30%; note: 0% is about no effect
Target sequence (P21728 whole entry, looked up): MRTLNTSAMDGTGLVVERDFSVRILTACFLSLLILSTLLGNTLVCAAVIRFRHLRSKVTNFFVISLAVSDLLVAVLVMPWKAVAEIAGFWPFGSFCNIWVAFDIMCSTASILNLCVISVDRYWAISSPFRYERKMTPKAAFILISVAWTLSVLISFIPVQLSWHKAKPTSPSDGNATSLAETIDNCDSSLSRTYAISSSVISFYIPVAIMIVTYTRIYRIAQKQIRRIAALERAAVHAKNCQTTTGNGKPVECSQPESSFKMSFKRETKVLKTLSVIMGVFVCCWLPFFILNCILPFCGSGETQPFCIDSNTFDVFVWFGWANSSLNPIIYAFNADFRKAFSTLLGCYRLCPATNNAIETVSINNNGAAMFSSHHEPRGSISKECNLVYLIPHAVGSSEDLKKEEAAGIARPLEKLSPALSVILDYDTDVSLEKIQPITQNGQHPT
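Inducible HEK293 T-REx D1 cells, force-coupled to calcium signalling, were plated at 4000 cells/well with tetracycline and held overnight at 30 C. After no-wash calcium dye loading, compound-evoked calcium rise over 180 s flagged agonists.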
DRD3 antagonist – blocks the human D3 dopamine receptor; actives 2.5% (n = 360,000); P35462; AID 652054; D3R cells, DiscoveRx beta-arrestin luminescence, antagonist mode; active compounds read low; max response, negative = inhibition, %; in the data active = max response below about -50%; note: % is set by controls: 0 for no effect and ±100 for the full control effect
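Cells plated overnight at 1500 cells/well, then exposed to library compounds with dopamine controls for 90 minutes at 37 degrees C. DiscoveRx reagent added for 30–60 minutes at room temperature; luminescence read, quantitative HTS format.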
D1 antagonist – antagonists of human D1 dopamine receptor; actives 3.2% (n = 360,000); HEK293 TREx D1 cells, calcium flux, dopamine EC80; active compounds read low; AID 504652; activity change, negative = inhibition, % at 10 µM; P21728; in the data active = activity change below about -30%; note: % is set by controls: 0 for no effect and ±100 for the full control effect
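Cells carrying a force-coupled, tetracycline-inducible human D1 receptor report calcium flux. Each well gets a 10 s baseline, compound with 180 s monitoring, then an EC80 dopamine stimulus with a second 180 s kinetic read.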
D1 PAM – potentiators of human D1 dopamine receptor; potentiation, % at 10 µM; HEK293 TREx D1 cells, calcium flux, dopamine EC20 potentiation; AID 504651; P21728; actives 0.036% (n = 360,000); in the data active = potentiation above about 30%; note: 0% is about no effect
DRD3 agonist – activates the human D3 dopamine receptor | P35462 | D3R DiscoveRx beta-arrestin cells, luminescence, 90 min | max activation, % | actives 0.58% (n = 410,000); in the data active = max activation above about 30%; note: 0% is about no effect
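Agonist mode: compounds and dopamine controls were applied to plated cells for 90 min at 37 degrees C after an overnight attachment at 1500 cells/well. Luminescent read-out followed 30 - 60 minutes at room temperature with DiscoveRx detection reagent.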
Numbers without * were called inactive; ? = inconclusive; · = no result given; ! = a repeat was not active. Shown are actives, neighbours in structure and some others; about 6% of the full set was active somewhere.

SMILES	D1 ag	DRD3 antagonist	D1 antagonist	D1 PAM	DRD3 agonist
Cc1cccc(Cl)c1NC(=S)NN	3	-15	-42*	4	-7
Cc1cc(C(=O)CN2C(=O)NC(C)(c3cccc(Br)c3)C2=O)c(C)n1Cc1ccco1 (configuration not stated)	2	8	-37*	4	3
COc1ccc(NC(=O)CCc2nc(-c3ccccc3F)no2)cc1	11	21	-19	-4	1
CCN(CC)S(=O)(=O)c1ccc2c(c1)N(CC(=O)N1CCN(c3cccc(C)c3)C(C)C1)C(=O)CO2 (configuration not stated)	-1	·	9	5	5
CC1(C)Cc2cccc(C(=O)NCc3ccco3)c2O1	3	?	-26	-5	-7
CCN(CC)c1ccc(NC(=O)c2cnn3c(C(F)F)cc(-c4ccccc4)nc23)cc1	0	·	5	-3	-12
O=C(CS(=O)CC(=O)N(CC(=O)NC1CCCC1)c1ccccc1F)Nc1ccc(F)cc1 (configuration not stated)	0	5	-35*	1	4
Cc1cc(C(=O)Cn2nnc3ccccc3c2=O)c(C)n1-c1ccccc1F	3	-30	-53*	25	5
O=C(C1CCC1)N1CCCc2cc(S(=O)(=O)Nc3ccc(F)cc3)ccc21	13	·	-18	-5	-6
CN(Cc1ccccc1)Cc1c[nH]c2ccccc12	8	-82*	-62*	-14	1
FC(F)(F)c1cc(-c2cccs2)nc(N2CCOCC2)n1	4	-58*	30	2	5
COC(=O)c1ccc(COC(=O)C(NC(=O)Cc2ccccc2)C(C)C)cc1 (configuration not stated)	6	-7	-32*	2	0
Cc1cc(N2CCN(C)CC2)nc2ccc(NC(=O)CCC(=O)NCCC3=CCCCC3)cc12	·	-53*	·	·	-50
CN1CCN(C(=O)c2ccc(COc3cc(Cl)ccc3Cl)o2)CC1	4	-23	11	-6	-17
CC(=O)NC(NC(=S)Nc1ccc(S(N)(=O)=O)cc1)C(Cl)(Cl)Cl (configuration not stated)	2	-27	0	2	-9
NS(=O)(=O)c1ccc(NC(=O)CN2C(=O)COc3ccc(Cl)cc32)cc1	-2	·	-3	-6	-28
Cn1c(SCc2ccc(C(F)(F)F)cc2)nc2c([nH]c3ccccc32)c1=O	0	·	-15	-3	1
COc1ccccc1N/C(N)=N/c1nc(CSc2nc3ccccc3s2)cc(=O)[nH]1	5	·	-31*	4	·
O=C(/C=C/c1cccc([N+](=O)[O-])c1)c1ccc([N+](=O)[O-])o1	·	-137*	·	·	-63
O=C(Nc1ccccc1)c1ccc(S(=O)(=O)NCc2cccnc2)cc1	3	-12	-17	6	-6
COC(=O)c1sccc1NC(=O)c1cc(-c2cc(C)ccc2C)nc2ccccc12	5	19	19	-1	26
CSc1cccc(NC(=O)c2cc(S(=O)(=O)N3CCc4ccccc43)cn2C)c1	9	-13	-56*	0	-1
N=c1oc2c3c4c(cc2cc1C(=O)Nc1ccccc1)CCCN4CCC3	385*	14	-88*	-8	5
Cn1cc(CN2CCc3sccc3C2)c(-c2ccccc2F)n1	1	-91*	-5	3	-19
C=CCOc1ccc(C2C(C(=O)c3ccco3)=C(O)C(=O)N2c2nnc(C)s2)cc1 (configuration not stated)	57*	-19	-8	1	-4
SMILES	D1 ag	DRD3 antagonist	D1 antagonist	D1 PAM	DRD3 agonist
COc1ccc(/C=C(/NC(=O)c2ccco2)C(=O)N2CCCCCC2)cc1OC	36*	18	29	-2	2
CCN(CC)CCOC(c1ccccc1)c1ccc(C)cc1 (configuration not stated)	15	-28	8	-10	-7
Cc1ccc2c(Sc3ccc(Cl)cc3)c(C(=O)NCCC(C)C)[nH]c2c1	-1	·	11	0	2
OC(COc1cccc2ccccc12)CN1CCN(c2cccc(Cl)c2)CC1 (configuration not stated)	4	-6	12	11	45*
CCN1CCN(CC(=O)N2N=C(c3cccs3)CC2c2ccc(OC)c(OC)c2)C(=O)C1=O (configuration not stated)	1	2	8	-6	0
COc1cc(/C=C(/C#N)C(=O)NC(C)c2ccccc2)cc(OC)c1O (configuration not stated)	95*	-10	4	1	-9
CCOC(=O)c1c(S(=O)(=O)N2CCCC(C(=O)N3CCN(c4ccc(F)cc4)CC3)C2)c(C)n(C)c1C (configuration not stated)	1	·	-4	-2	-9
CCOC(=O)C1CCCN(CCC(C)c2ccccc2)C1 (configuration not stated)	0	-61*	-2	0	-28
COc1ccc(CN2CCN(c3ccccn3)CC2)c(OC)c1C	5	-56*!	-13	-6	-11
Cc1cc(C)c(Cn2c(C(O)c3ccccc3)nc3ccccc32)c(C)c1 (configuration not stated)	9	·	24	-1	-7
CCC(=O)N1CCc2cc(Br)cc(S(=O)(=O)NCCc3ccccc3)c21	1	·	-8	0	-17
